PMC4552634, “A New Set of Chemical Starting Points with Plasmodium falciparum Transmission-Blocking Potential for Antimalarial Drug Discovery” (PLoS ONE, 2015)
Out of some 13,000 compounds screened, about 3,200 (25%) showed an effect of 50% or more. The list shows a part of the results.

System: P. falciparum stage V gametocytes
Design: BacTiter-Glo ATP luminescence viability of purified stage V gametocytes in 384-well plates, per cent inhibition versus DMSO
Settings: 48 h, 5 µM; inhibitor

| SMILES | % Inhibition |
| --- | --- |
| Cn1cncc1CNCc1ccc(-c2cccc(-c3nc4ccccc4[nH]3)c2)cc1.O=C(O)C(F)(F)F [TCMDC-132569] | 52.47% |
| Cn1cncc1C(=O)NC1CCN(c2ccnc(Nc3ccc(F)cc3)n2)C1 (stereo not drawn) [TCMDC-133600] | -9.129% |
| S=C(NCCCCCN1CCC(c2c[nH]c3ccccc23)CC1)Nc1ccc(Cl)c(Cl)c1 [TCMDC-139170] | -11.79% |
| CCNc1cc(C(=O)N[C@@H](Cc2ccccc2)[C@H](O)CNC(C)(C)c2cccc(OC)c2)cc(N2CCCC2=O)c1 [TCMDC-138895] | -11.4% |
| CN1CCN(c2ccnc3ccc(NC(=O)Nc4cccc5ccccc45)cc23)CC1 [TCMDC-139346] | 6.615% |
| CC(C)C[C@H](NC(=O)c1ccc(F)cc1)C(=O)N[C@H](/C=N/NC(=O)c1ccccc1)CCc1ccccc1 [TCMDC-135680] | -1.54% |
| CC(C)(C)C(C)(C)Cc1ccc(O)c(CN2CCN(c3ccccc3)CC2)c1 [TCMDC-125678] | -31.97% |
| O=C(c1ccco1)N1CCN(c2nc(-c3ccc(Cl)cc3)nc3ccccc23)CC1 [TCMDC-124753] | 14.1% |
| CN1CCC(Oc2ccc(CN3CC[C@H](NC(=O)c4ccc(Cl)c(F)c4)C3)c3ccccc23)C1 (stereo partly drawn) [TCMDC-135274] | 60.57% |
| O=C(NCc1ccc(Cl)c(Cl)c1)c1ccc(-c2nc3ccc(F)cc3[nH]2)cc1 [TCMDC-140448] | -30.61% |
| COc1ccc2cc(C(=O)Nc3ccc4c(c3)CCN(C3CCC3)CC4)ccc2c1 [TCMDC-136082] | -6.595% |
| COc1ccc(CNC2CCCC2)cc1-c1ccc(S(=O)(=O)NCCN2CCCC2)s1 [TCMDC-132299] | 107.1% |
| Nc1c(Cl)cc(C(O)CNCCCCCCCCCc2ccccn2)cc1Cl (stereo not drawn) [TCMDC-132100] | 20.05% |
| O=C(NCCCCN1CCC(O)(c2ccc3c(c2)OCO3)CC1)c1ccc(NC(=O)c2ccc(Cl)cc2)cc1 [TCMDC-138356] | -1.021% |
| CCCc1c(C(=O)NC2CCC(CN3CCC(c4c[nH]c5ccccc45)CC3)CC2)cnn1-c1ccccc1 (stereo not drawn) [TCMDC-139954] | 89.66% |
| O=C(Nc1ccccc1)c1nn(CCCN2CCC(N3CCCC3)CC2)cc1-c1ccc(Cl)c(Cl)c1 [TCMDC-141727] | 76.09% |
| COc1ccc2nccc([C@@H](O)CN3CCC(NC(=O)/C=C/c4ccc5cc(C)[nH]c5c4)CC3)c2c1 [TCMDC-141041] | -19.17% |
| COc1ccc2nccc(N(C)CC3(O)CCC(NCc4cc5c(cn4)OCCO5)CC3)c2n1 (stereo not drawn) [TCMDC-134497] | 30.63% |
| O=C(Nc1ccc(C(F)(F)F)cc1)NC1CCN(c2ccnc3ccccc23)CC1 [TCMDC-133587] | 54.56% |
| Cc1nn(-c2ccccc2)nc1C(=O)NC1CCN(CCNC(=O)c2ccc(Cl)c(Cl)c2)CC1 [TCMDC-141951] | 7.25% |
| Nc1ncc(-c2ccsc2)c2ccc(-c3ccc4cn[nH]c4c3)cc12 [TCMDC-135299] | 100.9% |
| CN(CCN1CCC(c2c[nH]c3ccccc23)CC1)C(=O)OCCCCCNC(=O)/C=C/c1ccc(Cl)c(Cl)c1 [TCMDC-139374] | -36.9% |
| O=C(NC1CCC(N2CCCC(OCc3ccccc3)C2)CC1)c1cc2ccccc2[nH]1 (stereo not drawn) [TCMDC-132892] | 14.17% |

| SMILES | % Inhibition |
| --- | --- |
| CCCCCCOc1ccc2ccccc2c1CNCCCCCCNCc1c(OCCCCCC)ccc2ccccc12 [TCMDC-137963] | 142.3% |
| COc1ccc(NC(=O)[C@H](Cc2ccccc2)Nc2cc(C)nc(NCC3CCCCC3)n2)cc1 [TCMDC-134929] | 14.59% |
| NC1=NC2(CCCC2)C(c2ccc(Cl)c(Cl)c2)C(N)=N1 (stereo not drawn) [TCMDC-137490] | 18.93% |
| Cc1cc(N)c2cc(NC(=O)/C=C/c3ccc([N+](=O)[O-])cc3)ccc2n1 [TCMDC-139335] | 102.5% |
| NS(=O)(=O)c1cncc(-c2ccc3nccc(-c4cn[nH]c4)c3n2)c1 [TCMDC-134293] | 66.05% |
| O=C(Nc1cccc(-c2ccc(-c3nc4ccccc4[nH]3)cc2)c1)c1cnn2cccnc12 [TCMDC-136866] | -17.05% |
| CCc1sc(-c2cc(Cl)ccc2OC)nc1C(=O)NCCN1CCCCC1 [TCMDC-133716] | 70.94% |
| Fc1ccc2[nH]c(-c3ccc(-c4ccc(CN5CCC(CCN6CCCCC6)CC5)cc4)s3)nc2c1 [TCMDC-133932] | 102.4% |
| CC(C)c1ccc(Nc2nc(NCCc3cnc[nH]3)nc(NCc3ccccc3)n2)cc1 [TCMDC-139741] | -6.505% |
| CCN(CC)CCCN(CCCN(CC)CC)c1cc(C)nc(Nc2ccc(Br)cc2)n1 [TCMDC-138007] | 66.18% |
| CCCC(C(=O)OCCN(CC)CC)(c1ccc(Cl)cc1)c1ccc(Cl)cc1 [TCMDC-141994] | 16.96% |
| O=C(NCC1CCC(C(=O)NCc2cccc(C(F)(F)F)c2)CC1)c1ccc(O)c(-c2ccc(Cl)c(Cl)c2)c1 (stereo not drawn) [TCMDC-140886] | 8.372% |
| c1csc(-c2nc(NCC3CCCO3)ncc2-c2ccsc2)n1 (stereo not drawn) [TCMDC-125365] | 7.159% |
| O=C(/C=C/c1ccc(Cl)cc1)NCCCCCN1CCC(c2c[nH]c3ccccc23)CC1 [TCMDC-139234] | 97.27% |
| Cc1cc(OCCCN2CCC(NC(=O)c3ccc(Br)cc3)C2)c2ccccc2n1 (stereo not drawn) [TCMDC-136284] | 3.225% |
| CC(=O)Nc1ncc(C(=O)Nc2ccc(-c3cccc(-c4nc5ccc(F)cc5[nH]4)c3)cc2)s1 [TCMDC-136912] | 21.3% |
| CCCc1cc(OC)c(CC2c3cccc(O)c3CCN2C)cc1OC (stereo not drawn) [TCMDC-137435] | 12.33% |
| CNc1nc(N/N=C/c2cc([N+](=O)[O-])c(Cl)cc2Cl)nc(Nc2cccc(C(F)(F)F)c2)n1 [TCMDC-124087] | -4.111% |
| Fc1ccc2[nH]c3c(NCCN4CCCCC4)ncnc3c2c1 [TCMDC-123757] | -41.7% |
| CCCCCCn1c(Sc2ccc(C#N)c([N+](=O)[O-])c2)nnc1-c1ccccc1 [TCMDC-135607] | 41.57% |
| CC(=O)Nc1ccc(CN(C)C2CCN(c3cc(NC(=O)c4cccc(C)c4)ccn3)CC2)cc1 [TCMDC-134982] | -8.957% |
| O=C(NC1CCN(CC2(c3ccccc3)CCCC2)CC1)c1[nH]ncc1Cl [TCMDC-124836] | 56.38% |
| COc1cc(Cc2cnc(N)nc2N)cc(OCCCS(=O)(=O)O)c1OC [TCMDC-137357] | -4.274% |

| SMILES | % Inhibition |
| --- | --- |
| CC(C)c1ccc2c(c1)c(SC(C)(C)C)c(CC(C)(C)C#N)n2Cc1ccc(Cl)cc1 [TCMDC-131974] | -57.09% |
| CN(C)CC(O)C(c1ccccc1)c1ccc(Cl)cc1 (stereo not drawn) [TCMDC-131413] | 8.677% |
| CCc1c(CCNCCCCCCNCCc2ccccc2)ccc(OC)c1OC [TCMDC-132063] | 92.32% |
| Cc1ccnc(NC(c2ccc(Cl)c([N+](=O)[O-])c2)c2ccc3cccnc3c2O)c1 (stereo not drawn) [TCMDC-123691] | 121% |
| Cc1nc(-c2nc(N3CCC(C(N)=O)CC3)ncc2-c2ccsc2)sc1C [TCMDC-125362] | 25.42% |
| O=C(Nc1nc2cc(S(=O)(=O)NCCc3cccc(F)c3)ccc2n1CCCn1ccnc1)c1ccc(Cl)cc1 [TCMDC-141623] | -29.17% |
| CCCNCc1ccc(-c2ccc(CN(CC3CCCO3)C(=O)COc3ccccc3Cl)cc2)nc1 (stereo not drawn) [TCMDC-141542] | 45.23% |
| COc1ccc(-c2nc(NC(=O)Cc3ccc4c(c3)OCCO4)sc2C)cc1 [TCMDC-124374] | 41.12% |
| CCN(CCCN1CCCCC1)c1cc(C)nc(Nc2ccc(C)cc2)n1 [TCMDC-132427] | -21.39% |
| Cn1nc(-c2ccc(CNC3CCc4ccccc43)cc2)c2cnc(NCCCN3CCCC3)nc21 (stereo not drawn) [TCMDC-135036] | 65.55% |
| O=C(Nc1ccc(Cl)c(C(F)(F)F)c1)c1ccc(Cl)c([N+](=O)[O-])c1 [TCMDC-125647] | -24.24% |
| CS(=O)(=O)c1ccc(-c2cc(C(F)(F)F)nc(N[C@@H]3CCCC[C@H]3OCc3ccccc3)n2)cc1 [TCMDC-138567] | -4.461% |
| CC1CC(NCCCNc2cc(=O)c3ccccc3[nH]2)c2cc(Cl)c(Cl)c(Cl)c21 (stereo not drawn) [TCMDC-139479] | 22.71% |
| Fc1c(CNCC2CCN(CC3CCCCC3)CC2)cccc1C(F)(F)F [TCMDC-141348] | 4.763% |
| CN(C)CCNC(=O)N1CCCN(c2ncnc3cc(-c4ccc(Cl)cc4)sc23)CC1 [TCMDC-134387] | 97.42% |
| O=S(=O)(c1c(Cl)cccc1Cl)N1CCCCC(c2ccc(C(F)(F)F)cc2)=N1 [TCMDC-134537] | 50.16% |
| O=C(/C=C/c1ccc(Cl)c(Cl)c1)NCCCCCN1CCCN(C(=S)Nc2ccc(Cl)c(Cl)c2)CC1 [TCMDC-135896] | -3.43% |
| O=c1cc(NCCCNCc2cc3c(Cl)cccc3s2)[nH]c2ccccc12 [TCMDC-140333] | -87.93% |
| COc1cccc(Nc2nc(C)cc(Nc3cccc(C#N)c3)n2)c1 [TCMDC-133448] | 4.259% |
| O=C(NCCCCCN1CCC(c2c[nH]c3ccccc23)CC1)c1ccc(-c2cccnc2)cc1 [TCMDC-139183] | 113.1% |
| Oc1ccc(CCNCc2ccc(OCc3ccccc3)c(OCc3ccccc3)c2)cc1 [TCMDC-131868] | 6.388% |
| CC1(C)N=C(N)N=C(N)N1OCCCOc1ccccc1Cl [TCMDC-131739] | -0.9938% |
| COc1ccc(-c2ccc(CNC(=O)c3ccc(C#N)cc3)c(F)c2)cc1CN1CCCN(C)CC1 [TCMDC-133368] | -37.75% |
